Assay results from the supplement of paper PMC6607015.
Counter-ions that a name gives are not always drawn.

Tested on: HeLa MZ
Experiment: LBPA endosome anti-LBPA integrated intensity (sum per cell), Z-score; higher = more LBPA staining
Settings: compound concentration in added solution (µM; 5 µl added to 20 µl cells): 10; 18 h
In short: (§1)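 Four 20× images per well were taken of HeLa MZ or A431 cells that had been seeded at 3,500 per well in 20 µl onto 5 µl of 10 µM compound solution in duplicate 384-well imaging plates. Before imaging, cells were incubated 18 h, fixed in 4% PFA and stained with 6C4 anti-LBPA antibody, filipin, propidium iodide and CellTracker green. Values are Z-scores normalised in AcuityXpress from MetaXpress-derived per-cell integrated LBPA or filipin intensity, either whole-cell or within LBPA endosomes.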

| SMILES | LBPA endosome anti-LBPA integrated intensity (z-score) |
| --- | --- |
| Cc1cccc(C)c1NC(=O)C(C)N (stereo not drawn) [Tocainide hydrochloride] | -0.526 |
| CS(=O)(=O)Nc1ccc([N+](=O)[O-])cc1Oc1ccccc1 [Nimesulide] | -0.741 |
| COC(=O)C1=C(C)NC(C)=C(C(=O)OCC(C)C)C1c1ccccc1[N+](=O)[O-] (stereo not drawn) [Nisoldipine] | 1.99 |
| CCCCNc1c(C(=O)OCC)c(C)nc2c1cnn2CC [Tracazolate hydrochloride] | 1.37 |
| CN(N=O)C(=O)N[C@@H](C=O)[C@@H](O)[C@H](O)[C@H](O)CO [Streptozotocin] | -0.52 |
| NS(=O)(=O)c1cc2c(cc1Cl)NCNS2(=O)=O [Hydrochlorothiazide] | -1.08 |
| NCc1ccccc1CC(=O)N[C@@H]1C(=O)N2C(C(=O)O)=C(CSc3nnnn3CC(=O)O)CS[C@H]12 [Ceforanide] | -0.0362 |
| COc1cc2nc(N(C)CCCNC(=O)C3CCCO3)nc(N)c2cc1OC (stereo not drawn) [Alfuzosin hydrochloride] | 1.11 |

Tested on: A431
Experiment: whole-cell filipin (free cholesterol) integrated intensity, Z-score; higher = more cholesterol staining
Settings: compound concentration in added solution (µM; 5 µl added to 20 µl cells): 10; 18 h
In short: as §1

| SMILES | whole-cell filipin (z-score) |
| --- | --- |
| CC(=O)Oc1cc(C(F)(F)F)ccc1C(=O)O [Triflusal] | -0.393 |
| O=C(CCCN1CCC(O)(c2ccc(Br)cc2)CC1)c1ccc(F)cc1 [Bromperidol] | 1.76 |
| CCOc1ccccc1OCC1CNCCO1 (stereo not drawn) [Viloxazine hydrochloride] | -0.124 |
| N=C(N)NC(=N)NCCc1ccccc1 [Phenformin hydrochloride] | -0.366 |
| N=C(N)NC(=O)Cc1c(Cl)cccc1Cl [Guanfacine hydrochloride] | -0.556 |
| N[C@@H](Cc1cc(I)c(Oc2ccc(O)c(I)c2)c(I)c1)C(=O)O [Liothyronine] | -0.411 |
| Cc1onc(-c2c(Cl)cccc2Cl)c1C(=O)N[C@@H]1C(=O)N2[C@@H]1SC(C)(C)[C@@H]2C(=O)O [Dicloxacillin sodium salt hydrate] | -0.616 |
| CCCC(=O)Nc1ncnc2c1ncn2[C@@H]1O[C@@H]2COP(=O)(O)O[C@H]2[C@H]1OC(=O)CCC [Bucladesine sodium salt] | -0.132 |
| c1ccc2c(CC3=NCCN3)cccc2c1 [Naphazoline hydrochloride] | -0.75 |
| NC(=O)c1cc[n+](CC2=C(C(=O)[O-])N3C(=O)[C@@H](NC(=O)[C@@H](c4ccccc4)S(=O)(=O)O)[C@H]3SC2)cc1 [Cefsulodin sodium salt] | -0.331 |
| CCN[C@H]1C[C@H](C)S(=O)(=O)c2sc(S(N)(=O)=O)cc21 [Dorzolamide hydrochloride] | 0.0896 |
| CN(C)CCOc1ccc(/C(=C(/CCCl)c2ccccc2)c2ccccc2)cc1 [Toremifene] | 2.3 |
| CN(C)C(=O)C(CCN1CCC(O)(c2ccc(Cl)cc2)CC1)(c1ccccc1)c1ccccc1 [Loperamide hydrochloride] | 0.703 |
| CCn1cc(C(=O)O)c(=O)c2cc(F)c(N3CCN(C)CC3)cc21 [Pefloxacine] | -0.866 |
| Cc1ccc2c(c1)c1c3n2CCNC3CCC1 (stereo not drawn) [Pirlindole mesylate] | 0.654 |
| CCS(=O)(=O)CCn1c([N+](=O)[O-])cnc1C [Tinidazole] | -0.195 |
| Cc1ccc(Cl)c(Nc2ccccc2C(=O)O)c1Cl [Meclofenamic acid sodium salt monohydrate] | -0.856 |
| CN1CCCN=C1/C=C/c1cccs1 [Pyrantel tartrate] | -0.934 |
| CC(C)NCC(O)c1ccc(O)c(O)c1 (single isomer, unassigned; (-)) [(-)-Isoproterenol hydrochloride] | 0.672 |
| CCCCN(CCCC)CCC(O)c1cc2c(Cl)cc(Cl)cc2c2cc(C(F)(F)F)ccc12 (stereo not drawn) [Halofantrine hydrochloride] | 1.07 |

| SMILES | whole-cell filipin (z-score) |
| --- | --- |
| C#Cc1cccc(Nc2ncnc3cc(OCCOC)c(OCCOC)cc23)c1 [Erlotinib] | -0.02 |
| CN1CCN(C(c2ccccc2)c2ccc(Cl)cc2)CC1 (stereo not drawn) [Chlorcyclizine hydrochloride] | 1.78 |
| CC(C)[C@H](N)C(=O)OCCOCn1cnc2c(=O)nc(N)[nH]c21 [Valacyclovir hydrochloride] | -0.723 |
| CN[C@H](CC(C)C)C(=O)N[C@H]1C(=O)N[C@@H](CC(N)=O)C(=O)N[C@H]2C(=O)N[C@H]3C(=O)N[C@H](C(=O)N[C@H](C(=O)O)c4cc(O)cc(O)c4-c4cc3ccc4O)[C@H](O)c3ccc(c(Cl)c3)Oc3cc2cc(c3O[C@@H]2O[C@H](CO)[C@@H](O)[C@H](O)[C@H]2O[C@H]2C[C@](C)(N)[C@H](O)[C@H](C)O2)Oc2ccc(cc2Cl)[C@H]1O [Vancomycin hydrochloride] | -0.355 |
| Nc1ccc(S(=O)(=O)NC(=O)c2ccccc2)cc1 [Sulfabenzamide] | -0.453 |
| Nc1ccc(S(=O)(=O)Nc2ccc(Cl)nn2)cc1 [Sulfachloropyridazine] | -0.227 |
| CCN(CC)CCOC(=O)C(c1ccccc1)C1CCCCC1 (stereo not drawn) [Drofenine hydrochloride] | 1.05 |
| N=C(N)NCCN1CCCCCCC1 [Guanethidine sulfate] | -0.871 |
| Cc1cc(-n2c(=O)[nH]c(=O)n(C)c2=O)ccc1Oc1ccc(SC(F)(F)F)cc1 [Toltrazuril] | -0.109 |
| CN(C)CCC=C1c2ccccc2COc2ccccc21 [Doxepin hydrochloride] | 1.29 |
| CN1CCCCC1CCN1c2ccccc2Sc2ccc([S+](C)[O-])cc21 (stereo not drawn) [Mesoridazine besylate] | 0.066 |
| CN1CCC(=C2c3ccccc3C=Cc3ccccc32)CC1 [Cyproheptadine hydrochloride] | 1.01 |
| Cc1cccc(C)c1NC(=O)C(C)N (stereo not drawn) [Tocainide hydrochloride] | 0.139 |
| CS(=O)(=O)Nc1ccc([N+](=O)[O-])cc1Oc1ccccc1 [Nimesulide] | -0.718 |
| COC(=O)C1=C(C)NC(C)=C(C(=O)OCC(C)C)C1c1ccccc1[N+](=O)[O-] (stereo not drawn) [Nisoldipine] | 0.622 |
| CCCCNc1c(C(=O)OCC)c(C)nc2c1cnn2CC [Tracazolate hydrochloride] | 0.113 |
| CN(N=O)C(=O)N[C@@H](C=O)[C@@H](O)[C@H](O)[C@H](O)CO [Streptozotocin] | -0.71 |
| NS(=O)(=O)c1cc2c(cc1Cl)NCNS2(=O)=O [Hydrochlorothiazide] | -0.757 |
| NCc1ccccc1CC(=O)N[C@@H]1C(=O)N2C(C(=O)O)=C(CSc3nnnn3CC(=O)O)CS[C@H]12 [Ceforanide] | -0.326 |
| COc1cc2nc(N(C)CCCNC(=O)C3CCCO3)nc(N)c2cc1OC (stereo not drawn) [Alfuzosin hydrochloride] | -0.35 |
